In PubChem BioAssay AID686971 (National Center for Advancing Translational Sciences (NCATS), 2013):
In all, about 360,000 compounds went through this assay and about 7,500 (2.1%) were called active. Inconclusive results (about 8%) are left out. For the sample, actives were picked, then their nearest neighbours and some compounds at random. Values without a mark were called inactive. Calls follow the shape of the dose curve; as a rule, active = well fitted cell-killing curve with a large enough effect; inconclusive = small, poorly fitted or top-dose-only effect, or effect the other way, or another doubt; inactive = no such curve, though single readings can be large or run the other way.

Test: qHTS for induction of synthetic lethality in tumor cells producing 2HG: qHTS for the HT-1080-IDH1KD cell line;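 as to activity, negative = toxicity: 0% = DMSO wells and -100% = cell-free medium wells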
Settings: HT-1080 IDH1 knockdown viability, ATP luminescence, 48 h; series mostly up to 46.1 µM; activity, negative = toxicity: at the top concentration
How it was run: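 Knockdown cells (IDH1KD HT-1080) received compounds 2 h after plating at 750 cells/well and were kept 48 h at 37 °C in 5% FBS RPMI. A CellTiter-Glo luminescence read gave % activity for curve fitting.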
Potency is read from the fitted curve at half-maximal effect.

Compared with CC(=O)Nc1c(-c2ccc(C)cc2)nc2ccc(Cl)cn12, Fc1cccc(Cc2c(-c3cccc(Cl)c3)nc3ccc(Br)cn23)c1 is lower in “activity, negative = toxicity” value: 10.7% for the first, -22.4% for the second.

Going from CCCCn1nnnc1C1(C)CCC(=O)N1Cc1ccc(OC)c(OC)c1 (stereo not drawn) to COc1ccc(C(=O)N2CC3(C)CC2CC(C)(C)C3)cc1OC (stereo not drawn), the “activity, negative = toxicity” value falls from 13.4% to -4.16%.

First: CCCc1nc2ccccc2n1C(C)C(=O)NC(C)(C)C (stereo not drawn)
Second: CC(C)(C)C(=O)Cn1c(NCCO)nc2ccccc21
The “activity, negative = toxicity” value of the first is higher: 3.92% for the first, 2.2% for the second.

Going from CC1CCCC(C)N1C(=O)COC(=O)c1ccccc1C(=O)c1ccccc1 (stereo not drawn) to O=C(/C=C/NNC(=O)c1cccc(Br)c1)c1ccccc1, the “activity, negative = toxicity” value falls from 0.369% to -10.2%.

Compared with O=C(Nc1ccc2c(c1)CCC2)c1cccc(S(=O)(=O)N2CCN(c3ccc(F)cc3)CC2)c1, O=C(CSc1nc2cccc(F)c2c(=O)n1-c1ccccc1)Nc1ccc2c(c1)CCC2 is higher in “activity, negative = toxicity” value: -0.473% for the first, 18.2% for the second.

Going from Cc1ccc(C(=O)Nc2ncccc2C)cc1S(=O)(=O)N1CCOCC1 to NC(=O)CSc1nnc(-c2cccc(S(=O)(=O)N3CCOCC3)c2)o1, the “activity, negative = toxicity” value falls from -0.0269% to -2.93%.

Going from O=C1NC[C@H](CCCCN2CCN(CCc3ccccc3)C(=O)C2=O)N(CC2CCCCC2)C1=O to O=C(NCCc1ccccc1)C1CCN(S(=O)(=O)c2ccc(Br)s2)CC1, the “activity, negative = toxicity” value falls from 19.7% to -5.3%.

First: COC(=O)[C@]12CCCCC=C1N(Cc1ccco1)C(=O)[C@H](CC(=O)NCC1CCCCC1)C2
Second: CCN(CC)C(=O)C1=C(C)N(Cc2ccc(F)cc2)C(=O)C(CC(=O)NC2CCCC2)C1 (stereo not drawn)
The “activity, negative = toxicity” value of the first is higher: 5.64% for the first, -4.13% for the second.

First: CCOC(=O)C1=CCC2C(=O)N(Cc3ccccc3)C(=O)C12 (stereo not drawn)
Second: COC(=O)c1ccc(CN2C(=O)C(Cc3ccccc3)ON=C2c2ncccc2C)o1 (stereo not drawn)
The “activity, negative = toxicity” value of the first is lower: 16.5% for the first, 17.4% for the second.

Compared with COc1ccc(C2=Nc3ccccc3NC(=O)C2N(C(=O)c2cc3ccccc3[nH]2)c2ccccc2)cc1 (stereo not drawn), CCN(C(=O)Nc1cccc2ccccc12)c1ccccc1 is higher in “activity, negative = toxicity” value: -17.6% for the first, -4.17% for the second.

Compared with CC(C)Oc1cc(F)ccc1-c1cc(C(=O)Nc2ccc(F)cc2)[nH]n1, Cc1ccc(C(O)c2ncc(-c3ccccc3F)[nH]2)cc1F (stereo not drawn) is lower in “activity, negative = toxicity” value: 23.9% for the first, -8.27% for the second.

Compared with CS(=O)(=O)Nc1cccc(-c2cn3ccccc3n2)c1, COc1cccc(NC(=O)CN(C)C(=O)c2cc(Cl)nc3ccccc23)c1 is lower in “activity, negative = toxicity” value: 2.25% for the first, -3.44% for the second.

Going from COC(=O)c1ccc(-c2c(-c3ccccc3)ncc3cc(OC)c(OC)cc23)cc1 to COc1ccc(-c2c(C)cc3oc(=O)cc(-c4ccccc4)c3c2C)cc1OC, the “activity, negative = toxicity” value falls from 12.5% to 5.89%.

Compared with CC(=O)c1cccc(-c2cnc3c(NC=O)cc(-c4ccc(N5CCN(C)CC5)cc4)cn23)c1, Cc1ccc(SCC(=O)N2CCN(c3ccc(F)cc3)CC2)cc1 is higher in “activity, negative = toxicity” value: 0.623% for the first, 17.4% for the second.

Compared with COc1cc(C=O)ccc1Oc1nnnn1-c1ccccc1, Cc1ccnc(SC2CC(=O)N(c3ccccc3)C2=O)n1 (stereo not drawn) is lower in “activity, negative = toxicity” value: 0.603% for the first, -0.931% for the second.

First: O=[N+]([O-])c1ccc(C(S(=O)(=O)Cc2ccccc2)S(=O)(=O)Cc2ccccc2)cc1
Second: O=C1C(=O)N(c2ccccc2)C(c2ccccc2)C1c1ccccc1 (stereo not drawn)
The “activity, negative = toxicity” value of the first is higher: 15.6% for the first, -0.624% for the second.

First: C[C@H]1COc2cc(N3CCSCC3)ccc2S(=O)(=O)N1
Second: CCOC(=O)C1CCCN(C(=O)c2ccc(C)c(F)c2)CC1 (stereo not drawn)
The “activity, negative = toxicity” value of the first is higher: 10.8% for the first, 1.99% for the second.

Going from O=C(O)C1=C(C(=O)O)C2CCC1C2 to O=C(C1CCCO1)N1CCN(C(=O)C23CC4CC(CC(C4)C2)C3)CC1 (stereo not drawn), the “activity, negative = toxicity” value rises from 3.61% to 14.9%.

First: CCCNC(=O)c1cc(C2CCCCN2S(=O)(=O)c2ccc(C#N)cc2)on1 (stereo not drawn)
Second: COc1ccccc1NC(=O)C1CCCN1S(=O)(=O)c1ccc(Cl)cc1 (stereo not drawn)
The “activity, negative = toxicity” value of the first is higher: 14.6% for the first, -1.61% for the second.

Compared with O=C1c2cccnc2C(=O)N1Cc1cccs1, CCOc1ccc(CCN2C(=O)c3cccnc3C2=O)cc1OCC is higher in “activity, negative = toxicity” value: 16% for the first, 26.8% for the second.

Compared with COc1cc2nc(Cl)nc(NC3CC3)c2cc1OC, COc1ccc(Br)cc1/C=N/Nc1ccc(Cl)c(C(=O)O)c1 is lower in “activity, negative = toxicity” value: -9.28% for the first, -10.5% for the second.

First: CC(C)CCC(=O)Nc1cc(S(=O)(=O)N2CCOCC2)ccc1N1CCCC1
Second: O=C(OCC(=O)N1CCCCCC1)c1cccc(Cl)c1Cl
The “activity, negative = toxicity” value of the first is lower: 0.313% for the first, 16.8% for the second.

Compared with Cc1ccc(-c2ccc(CN3C(C(C)C)C(=O)N(Cc4cn(CCC5OCCCO5)nn4)CCS3(=O)=O)cc2)cc1 (stereo not drawn), CC(C)NC(=O)C1(C)CCCCCN1C(=O)c1ccc(-c2ccccc2)cc1 (stereo not drawn) is higher in “activity, negative = toxicity” value: -7.51% for the first, 11.9% for the second.

First: Cc1cc2c(cc1C)N1C(=O)c3cc4ccccc4cc3NC(=O)C1C(=O)N2 (stereo not drawn)
Second: COc1ccc(-c2c(C)cc3oc(=O)cc(-c4ccccc4)c3c2C)cc1F
The “activity, negative = toxicity” value of the first is lower: 1.1% for the first, 13.4% for the second.

First: CS(=O)(=O)/C(C#N)=C/c1cccn1S(=O)(=O)c1ccc([N+](=O)[O-])cc1
Second: CCOC(=O)/C(C#N)=C/c1cn(CCC(=O)O)nc1-c1ccc(Br)cc1
The “activity, negative = toxicity” value of the first is lower: -6.02% for the first, -2.79% for the second.

First: CCN(CC)C(=O)N(CC)Cc1ccccc1
Second: CCc1c(N=O)c(-c2ccccc2)n(O)[n+]1[O-]
The “activity, negative = toxicity” value of the first is higher: 2.96% for the first, -7.78% for the second.

Going from CN(/N=C/c1ccccc1)C(=S)c1ccccc1 to Cc1ccccc1N1C(=O)C2ON(c3ccccc3)C(c3ccncc3)C2C1=O (stereo not drawn), the “activity, negative = toxicity” value rises from -5.97% to 4.69%.

Compared with C[C@H]1CN([C@@H](C)CO)C(=O)CCCn2cc(nn2)CO[C@@H]1CN(C)C(=O)Nc1ccccc1, Cn1c(CNC(=O)c2ccco2)nnc1SCC(=O)N1CCN(c2ccccc2)CC1 is higher in “activity, negative = toxicity” value: 1% for the first, 3.17% for the second.

Compared with Cc1cc2nnc(SCC(=O)N3CCN(c4ccccc4)CC3)n2c(N)n1, CCN1CCN(C(=O)CSc2ccc(C)cc2)CC1 is lower in “activity, negative = toxicity” value: 21.7% for the first, 3.16% for the second.

Going from O=C(NC1CCCCC1)C(c1cc2ccccc2o1)n1c(=O)c(-c2ccco2)nc2ccccc21 (stereo not drawn) to COc1cccc(C(NC(C)=O)c2nc(-c3cnc4ccccc4c3)cs2)c1 (stereo not drawn), the “activity, negative = toxicity” value rises from -16.8% to 3.84%.

First: COc1ccc(CN2C[C@H]3CON(C)[C@H]3C[C@H]2c2ccc(-c3cccc(F)c3)cc2)cc1
Second: COc1ccc([C@H]2N[C@]3(CCCN(Cc4ccco4)C3=O)[C@H]3C(=O)N(C)C(=O)[C@@H]23)cc1
The “activity, negative = toxicity” value of the first is lower: -23% for the first, -1.26% for the second.

First: Cc1ccccc1C#CC1=CC(=O)CC(C)(C)C1
Second: Cc1cccc(C)c1NC(=O)C(c1cccc(F)c1)N1CCN(C)CC1 (stereo not drawn)
The “activity, negative = toxicity” value of the first is lower: -9.77% for the first, 0.538% for the second.

Going from C/C(COc1ccccc1)=N\NC(=O)c1nnn(-c2nonc2N)c1-c1ccc(C)cc1 to COc1ccc(CNc2ncnc3ccccc23)cc1, the “activity, negative = toxicity” value rises from -8.96% to -4.12%.

Compared with CN(C)C(=O)COC(=O)c1cccc(S(=O)(=O)N2CC3(C)CC2CC(C)(C)C3)c1 (stereo not drawn), CCCCCCn1c(=O)n2n(c1=O)C[C@]1(OC(=O)NCc3ccc(OC)c(OC)c3)CN(S(=O)(=O)c3ccc(C)cc3)C[C@]1(O)C2 is lower in “activity, negative = toxicity” value: -3.59% for the first, -14.7% for the second.

Going from COc1cc(C=NC2CCCCC2)ccc1O to N#CCCN(C(=S)Nc1ccc(Cl)c(Cl)c1)C1CCCCC1, the “activity, negative = toxicity” value falls from 0.126% to -6.17%.

Going from CC(=O)NCC(=O)NC1CCCc2c1cnn2-c1ccccc1F (stereo not drawn) to Cc1ccc(-n2ncc3c2CCCC3NC(=O)c2cnccn2)cc1C (stereo not drawn), the “activity, negative = toxicity” value falls from 4.51% to -13.4%.

Going from CCOC(=O)c1c(NC(=S)SC)sc(C(=O)N2CCc3ccccc3C2)c1C to C[C@H]1Cn2cnc(C(=O)N[C@@H](Cc3c[nH]c4ccccc34)C(=O)OC(C)(C)C)c2C(=O)N1, the “activity, negative = toxicity” value rises from -7.65% to 12.4%.

Compared with O=S(=O)(O)c1nc2ccccc2n1Cc1ccc(Cl)cc1Cl, O=S(=O)(NCc1cccnc1)c1ccc(Br)s1 is higher in “activity, negative = toxicity” value: -15.2% for the first, 1.62% for the second.

Going from CCc1oc(-c2ccc(OC)cc2)c(C(=O)OCCCCCO)c1C(C)OCCO (stereo not drawn) to COCOc1cccc(CN2CCC(C)(Oc3ccc(SC)cc3)C2)c1 (stereo not drawn), the “activity, negative = toxicity” value rises from -13.9% to -8.36%.

First: CC1(C)N=C(N)NC(Nc2ccc(Cl)cc2)=N1
Second: Brc1ccc2ncnc(NCc3cccnc3)c2c1
The “activity, negative = toxicity” value of the first is higher: 1.16% for the first, -15.5% for the second.

First: O=C1OCCOC2CCCc3oc(-c4ccccc4)c1c32 (stereo not drawn)
Second: O=C(Nc1ccc2c(c1)OCCO2)C(C1CC1)N1CCC(Cc2ccccc2)CC1 (stereo not drawn)
The “activity, negative = toxicity” value of the first is higher: 6.75% for the first, -22% for the second.

Compared with CCC1OC(C2CC2)CC2=C1C(=O)OC(C)(C)O2 (stereo not drawn), O=c1[nH]c2cccnc2n(CCNc2ncc(C(F)(F)F)cc2Cl)c1=O is lower in “activity, negative = toxicity” value: 0.481% for the first, -16.6% for the second.

For CCCCCCCCn1c2c(c(=N)c3c1CCC3)CCCC2, the Potency was 8.2 µM (active).
With Cc1cccnc1NC(=O)c1cccc(S(=O)(=O)N2CCN(c3ccc(F)cc3)CC2)c1 the Potency was 29.1 µM (active).
In the case of COc1ccc(-c2cc(NC=O)c3ncc(-c4ccccc4)n3c2)cc1OC, the Potency is reported as 16.4 µM (active).
For CC(=O)c1ccc(-c2cnc3c(NC=O)cc(-c4cccc(NS(C)(=O)=O)c4)cn23)cc1, the Potency was 8.2 µM (active).
In the case of NC1=CC(=O)C(=O)c2cccnc21, the Potency is reported as 11.6 µM (active).
In the case of Oc1ccc(/C=N/N(Cc2ccccc2)c2ccccc2)cc1, the Potency is reported as 16.4 µM (active).
With Cn1c(Cc2cccc3ccccc23)nnc1SCC(=O)N1CCN(c2cccc(Cl)c2)CC1 the Potency was 20.6 µM (active).
In the case of CC[n+]1cc(C)ccc1/C=C/c1ccc(N(C)C)cc1, the Potency is reported as 7.31 µM (active).
In the case of O=C(O)CCn1cc(/C=C/C(=O)c2ccc(Cl)cc2)c(-c2cccc(Br)c2)n1, the Potency is reported as 23.1 µM (active).
With Cc1nnnn1/C(=C\c1ccccc1)C(=O)OCC(=O)N1CC2(C)CC1CC(C)(C)C2 (stereo not drawn) the Potency was 14.6 µM (active).
In the case of COc1cc(OC)c2c(-c3cccc(-c4cccc(N)c4)c3)cc(=O)oc2c1, the Potency is reported as 5.17 µM (active).
With CCN1CCC2(CC1)N=C(c1ccc(F)cc1)C(=S)N2C(=O)c1ccc(C)cc1 the Potency was 23.1 µM (active).
With O=C1[C@@H](c2ccccc2)[C@@H](c2ccccc2)N1c1cccnc1 the Potency was 16.4 µM (active).
In the case of Cn1nccc1C(=O)NC1CCCc2c1cnn2-c1ccc(F)cc1F (stereo not drawn), the Potency is reported as 0.92 µM (active).
In the case of O=C(Cn1c(NCCO)nc2ccccc21)c1ccc(Cl)cc1Cl, the Potency is reported as 20.6 µM (active).
With COc1ccccc1NC1=NC(c2ccc(Cl)cc2)N=C(N)N1 (stereo not drawn) the Potency was 5.62 µM (active).
With O=S(=O)([N-]c1nc2ccccc2nc1-[n+]1ccc(Cc2ccccc2)cc1)c1ccc(Br)s1 the Potency was 20.6 µM (active).
With c1coc(CNc2ncnc3ccccc23)c1 the Potency was 20.6 µM (active).
For COc1cccc(/C=N/Nc2ncc(C(F)(F)F)cc2Cl)c1O, the Potency was 9.2 µM (active).
